This note sets out measurements from PubChem BioAssay AID2014 (Sanford-Burnham Center for Chemical Genomics, 2009).

In this experiment the target is Polyadenylate-binding protein 1 (Homo sapiens) (UniProt P11940). Description: blockers of PABP interaction with poly(A) – biochemical, fluorescence polarization, uHTS, primary screen (AID 2014).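 Note: calls also rest on retests at 20 µM and on dose response follow-up.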 To be noted: PABP-poly(A) RNA binding, stronger effect = higher value.

Screen size: about 290,000 compounds; about 3,000 (1%) were called active. This is one part of a sample in which actives are shown more often than they occur. The rule behind the calls is not given here.

A word on the inhibition: it is the change of the read-out against control, counted positive when it falls.

Sequence of Polyadenylate-binding protein 1 (Homo sapiens) (P11940 whole entry, looked up): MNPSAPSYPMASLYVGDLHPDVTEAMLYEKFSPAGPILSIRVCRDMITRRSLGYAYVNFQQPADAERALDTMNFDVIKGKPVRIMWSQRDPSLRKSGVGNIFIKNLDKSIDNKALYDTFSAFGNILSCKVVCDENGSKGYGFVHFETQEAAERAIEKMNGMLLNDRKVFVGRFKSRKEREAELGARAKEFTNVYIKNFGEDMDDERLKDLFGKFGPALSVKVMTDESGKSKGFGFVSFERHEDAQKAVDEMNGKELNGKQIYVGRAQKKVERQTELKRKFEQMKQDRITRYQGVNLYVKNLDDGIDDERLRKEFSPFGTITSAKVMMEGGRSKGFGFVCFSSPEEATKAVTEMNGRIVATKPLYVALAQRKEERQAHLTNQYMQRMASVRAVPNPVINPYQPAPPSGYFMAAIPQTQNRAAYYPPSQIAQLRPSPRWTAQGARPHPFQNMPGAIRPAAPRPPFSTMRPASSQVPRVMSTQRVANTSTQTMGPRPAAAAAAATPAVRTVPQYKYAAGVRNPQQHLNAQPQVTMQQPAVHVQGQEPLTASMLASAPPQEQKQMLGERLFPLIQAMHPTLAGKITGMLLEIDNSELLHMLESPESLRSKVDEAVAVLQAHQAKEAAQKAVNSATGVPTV

In the case of `Nc1nnn(CC(=O)N/N=C/c2ccc(O)cc2)n1`, where the note is “at 35 µM”, the inhibition was 15.3% (inactive).
The same measure, in the same setting: the result for `Cc1ccc(CCC(=O)Nc2ncc(Cc3cc(Cl)ccc3Cl)s2)o1` reads 29.5% (inactive).
For the molecule `O=C(NNS(=O)(=O)c1ccc(Cl)cc1)C1CCN(Cc2ccccc2)CC1`, for the setting “at 35 µM”, the inhibition is -4% (inactive).
Turning to `CSc1ncc(C(=O)NCCCc2ccccc2)c(C)n1`, the inhibition (at 35 µM) was -4.6% (inactive).
Turning to `N#CC1=C(N)N(c2ccc(F)cc2)C(=O)C1`, the inhibition (at 35 µM) is 97.6% (active).
Turning to `O=C(/C=C/c1ccc([N+](=O)[O-])o1)NNC(=O)c1ccc(F)cc1`, for the setting “at 35 µM”, the inhibition is 8.2% (inactive).
As for `COc1ccc(O)c(C(=O)c2cnc3c(c2)c(-c2ccc(F)cc2)c(C#N)c(=O)n3C)c1`, the inhibition (at 35 µM) was 7.5% (inactive).
Same read-out and setting: the result for `Cc1cc2c(=O)n(CC(=O)NCC(=O)Nc3ccc(C(C)C)cc3)cnc2s1` reads 9.1% (inactive); that for `COc1ccc(C(=O)NC2=NCCS2)c(OC)c1`, -7.6% (inactive).
For the molecule `O=C(c1cccs1)N(C(=O)c1cccs1)c1ccccn1`, the inhibition (at 35 µM) is 0.2% (inactive).
Turning to `Cc1cccc(NC(=O)Nc2nnc(-c3ccccc3)o2)c1`, under “at 35 µM”, the inhibition was -0.4% (inactive).
Same read-out and setting: the result for `c1ccc(CCC2=NCCn3cccc32)cc1` reads 67.5% (active).
As to `Cc1ccc(Nc2nc(C)cc(C)c2C(N)=O)cc1`, under “at 35 µM”, the inhibition is 3.4% (inactive).
On to `NS(=O)(=O)c1ccc(NC(=S)N2CCCC2)cc1`, for which the inhibition (at 35 µM) is 28.2% (active) and the inhibition (confirmation repeats, at 20 µM) is 50.5%.
As for `Cc1onc(C(=O)Nc2ccc3c(c2)OCO3)c1[N+](=O)[O-]`, for the setting “at 35 µM”, the inhibition was 1.4% (inactive).
For the molecule `Cc1ccc(-n2ncc3c2CC(C)(C)CC3NC(=O)CCc2cnn(C)c2)cc1` (stereo not drawn), the inhibition reads like this: (at 35 µM) 54.6% (inactive); (confirmation repeats, at 20 µM) 27.1%.
Take `COc1ccc(Cc2nnc(NC(=O)Cc3cccs3)s2)cc1`: the inhibition (at 35 µM) was 72.4% (active).
Same read-out and setting: the result for `O=C(NCc1ccccc1)C1CCN(C(=O)Cc2ccccc2)CC1` reads 0% (inactive).
Still for that read-out and setting: the result for `Cc1cccc(NC(=O)Cc2ccc(Br)cc2)n1` reads -9.8% (inactive); that for `COc1ccc2oc(=O)cc(CN3CCOCC3)c2c1`, 10.8% (inactive).
Take `Clc1ccccc1CSc1nnc(-c2ccco2)c(-c2ccco2)n1`: the inhibition reads like this: (at 35 µM) 82.6% (active); (confirmation repeats, at 20 µM) 87.4%.
Turning to `Cc1cccc(NC(=O)c2sc3nc4c(c(-c5ccco5)c3c2N)CCC4)c1`, the inhibition (at 35 µM) is 63% (active) and the inhibition (confirmation repeats, at 20 µM) amounted to 87.7%.
In the case of `Cc1ccc(-n2c(O)c(C=Nc3ccc(S(=O)(=O)Nc4ncccn4)cc3)c3ccccc3c2=O)cc1C`, the inhibition runs as follows: (at 35 µM) -8.1% (active); (confirmation repeats, at 20 µM) 94.9%.
For `N#CC1=C(N)C(C#N)(C#N)[C@H](c2ccsc2)[C@H]2COCC=C12` the same measures were 111% (inactive) and 0%.
As to `CCOC(=O)c1sc2nc(CSc3ccccc3)[nH]c(=O)c2c1C`, the inhibition (at 35 µM) is 9.6% (inactive).
The same measure, in the same setting: the result for `CC(NC(=O)COc1cccnc1[N+](=O)[O-])c1ccc(Cl)cc1Cl` (stereo not drawn) reads 0.4% (inactive).
For the molecule `Cc1cccc(N2CCN(C(=O)/C=C/c3ccco3)CC2)c1C`, the inhibition reads like this: (at 35 µM) -10.7% (active); (confirmation repeats, at 20 µM) 96.7%.
Turning to `Cc1ccc2c(cnn2C(=O)CCC(=O)NC2CCCC2)c1`, where the note is “at 35 µM”, the inhibition is -2.1% (inactive).
Turning to `COc1ccc(C(CNC(=O)COc2ccc([N+](=O)[O-])cc2)N2CCCCC2)cc1` (stereo not drawn), the inhibition (at 35 µM) was 1% (inactive).
`Cc1ccc(C(=O)Oc2coc(CSc3nnc(NC(=O)c4cccs4)s3)cc2=O)cc1C`: the inhibition (at 35 µM) was -2.3% (active) and the inhibition (confirmation repeats, at 20 µM) is 88.5%.
Take `CCOc1ccccc1NC(=O)Cc1cccs1`: under “at 35 µM”, the inhibition is 4.2% (inactive).
Consider `O=c1[nH]c(SCc2ccccc2)nnc1-c1ccccc1`, for which the inhibition was 62.5% (inactive) (at 35 µM) and -3.1% (confirmation repeats, at 20 µM).
Turning to `O=C(CCc1nnc2ccc(NCCCN3CCCC3=O)nn12)NCc1ccccc1Cl`, the inhibition (at 35 µM) was 2.5% (inactive).
As for `COc1ccccc1NC(=O)CSc1nnc(C)n1CC1CCCO1` (stereo not drawn), where the note is “at 35 µM”, the inhibition was 9.2% (inactive).
The same measure, in the same setting: the result for `Cc1ccc(C(=O)NC2CCN(C(=O)Nc3ccccc3Cl)CC2)cc1` reads 8.2% (inactive).
Regarding `CCSc1nc(O)c(C(c2cccc(OC)c2)c2c(O)nc(SCC)[nH]c2=O)c(=O)[nH]1`, for the setting “at 35 µM”, the inhibition is 8.4% (inactive).
`Cc1cc(C)cc(OCC(=O)NNC(=O)CCN2C(=O)c3ccccc3C2=O)c1`: the inhibition was 116% (active) (at 35 µM) and 74.1% (confirmation repeats, at 20 µM).
Turning to `CCOC(=O)CNC(=O)CSc1nc2cccnc2n1CC`, the inhibition (at 35 µM) was 23.1% (inactive).
`CCCCCCn1cc(C(=O)O)c(=O)c2cc(F)c(N3CCCCC3)cc21`: under “at 35 µM”, the inhibition is -0.7% (inactive).
Still for that read-out and setting: the result for `CC(=O)c1cnc(SCCN2C(=O)c3ccccc3C2=O)nc1C` reads -5.5% (inactive).
As to `COc1ccccc1OCCCC(=O)Nc1ccc2c(c1)OCCO2`, the inhibition (at 35 µM) was 3.8% (inactive).
The same measure, in the same setting: the result for `O=C1CC(NNc2ccccc2)C(=O)N1c1cccc(Cl)c1` (stereo not drawn) reads -2.5% (inactive); that for `CC(=O)N1CCSc2ccc(S(=O)(=O)N3CCC(C)CC3)cc21`, 0% (inactive); that for `COc1ccc(C(=O)Nc2ccnn2C2CCN(Cc3ccncc3)CC2)cc1`, -4.2% (inactive).
On the same count and under the same terms, the result for `COc1ccc(Cc2nnc(NC(=O)c3ccc(OC)cc3OC)s2)cc1` reads -6% (inactive).
Take `Oc1ccc(N=Cc2sc3ccccc3c2Cl)cc1`: the inhibition (at 35 µM) was -14% (active) and the inhibition (confirmation repeats, at 20 µM) turned out to be 68.6%.
Turning to `CCOC(=O)C1(Cc2cccc(OC)c2)CCCN(C(=O)CCSC)C1` (stereo not drawn), under “at 35 µM”, the inhibition was 15.2% (inactive).
The same measure, in the same setting: the result for `CO/N=C(\N)c1ccc([N+](=O)[O-])cc1` reads -0.6% (inactive).
The same measure, in the same setting: the result for `COc1ccc(N2CCN(C(=S)Nc3ccc(S(N)(=O)=O)cc3)CC2)cc1` reads -0.4% (inactive).
As for `O=C(CNC(=O)c1ccccc1F)c1ccc(Br)cc1`, the inhibition (at 35 µM) is 0.1% (inactive).
As to `O=C(C[n+]1ccccc1)N/N=C/c1ccc(O)cc1`, the inhibition (at 35 µM) was -10% (inactive).
`COc1cc(C(=O)Nn2c(CC(C)C)nc3ccccc3c2=O)cc(OC)c1OC`: for the setting “at 35 µM”, the inhibition was 1.2% (inactive).
For the molecule `O=C(NCc1cccc(C(F)(F)F)c1)c1cccc(S(=O)(=O)N2CCN(Cc3ccccc3)CC2)c1`, the inhibition (at 35 µM) was -3.2% (inactive).
On to `O=C(c1cc(-c2ccc(O)cc2)on1)N1CCOCC1`, for which the inhibition (at 35 µM) was 2.9% (inactive).
The same measure, in the same setting: the result for `O=C(N/N=C/c1c(Cl)[nH]c2ccccc12)c1sc2ccccc2c1Cl` reads -2.8% (inactive); that for `O=C1CCCC(O)=C1N=Nc1ccc(S(=O)(=O)N2CCOCC2)cc1`, 14.4% (inactive).
Regarding `COc1cccc(NC(=O)N2CCCC2C(=O)NC2CCCCC2)c1` (stereo not drawn), the inhibition (at 35 µM) was -0.6% (inactive).
